{"source": "PubChem BioAssay AID1923", "about": "(Vanderbilt High Throughput Screening Facility, 2009)", "note": "Active and inactive are the calls of the source.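 Rule for the calls: active = compound that boosted calcium signal to a low acetylcholine dose in a dose-dependent way; inactive = the rest.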"}
{"molecular_target": "Muscarinic acetylcholine receptor M4 (Rattus norvegicus) (UniProt P08485)", "sequence (P08485 whole entry, looked up)": "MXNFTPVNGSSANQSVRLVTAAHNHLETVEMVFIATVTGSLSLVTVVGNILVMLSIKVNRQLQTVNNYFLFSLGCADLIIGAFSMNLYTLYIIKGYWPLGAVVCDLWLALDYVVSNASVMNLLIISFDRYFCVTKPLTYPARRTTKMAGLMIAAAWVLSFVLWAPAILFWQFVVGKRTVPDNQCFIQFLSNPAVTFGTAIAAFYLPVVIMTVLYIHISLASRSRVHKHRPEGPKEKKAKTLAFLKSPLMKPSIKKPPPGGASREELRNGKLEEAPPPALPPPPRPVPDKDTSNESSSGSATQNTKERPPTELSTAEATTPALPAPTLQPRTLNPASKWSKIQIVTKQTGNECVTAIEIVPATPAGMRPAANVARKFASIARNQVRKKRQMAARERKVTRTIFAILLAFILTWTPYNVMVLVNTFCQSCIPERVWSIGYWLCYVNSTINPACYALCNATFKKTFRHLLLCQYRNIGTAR", "experiment": "rat M4 positive allosteric modulator potency, SAR follow-up, cell-based, analogs, calcium mobilization, Gqi5 (AID 1923)", "details": "CHO-K1 rM4/Gqi5, calcium mobilization Fluo-4, ACh EC20"}
{"smiles": "COc1ccc(CNC(=O)c2sc3nc(OCCN4CCOCC4)cc(C)c3c2N)cc1", "outcome": "active; fitted 6.47 uM"}
{"smiles": "COCCCNC(=O)c1sc2nc(OCCN3CCOCC3)cc(C)c2c1N", "outcome": "active; fitted 6.25 uM"}
{"smiles": "Cc1cc(OCc2ccncc2)nc2sc(C(=O)NCc3cccc(F)c3F)c(N)c12", "outcome": "active; fitted 1.61 uM"}
{"smiles": "Cc1cc(OCCCN(C)C)nc2sc(C(=O)NCc3cc(F)ccc3F)c(N)c12", "outcome": "active; fitted 2.75 uM"}
{"smiles": "COc1ccc(CNC(=O)c2sc3nc(OCC4CCCN(C)C4)cc(C)c3c2N)cc1", "note": "(configuration not stated)", "outcome": "inactive"}
{"smiles": "COc1ccc(CNC(=O)c2sc3nc(OCc4ccccn4)cc(C)c3c2N)cc1", "outcome": "active; fitted 1.77 uM"}
{"smiles": "COc1ccc(CNC(=O)c2sc3nc(OCCN(C)C)cc(C)c3c2N)cc1", "outcome": "inactive"}
{"smiles": "COc1ccc(CNC(=O)c2sc3nc(OC(C)C)cc(C)c3c2N)cc1", "outcome": "inactive"}
{"smiles": "CCCOc1cc(C)c2c(N)c(C(=O)NCc3ccc(OC)cc3)sc2n1", "outcome": "inactive"}
{"smiles": "CCCCCOc1cc(C)c2c(N)c(C(=O)NCc3ccc(OC)cc3)sc2n1", "outcome": "inactive"}
{"smiles": "COc1ccc(CNC(=O)c2sc3nc(OCc4cccnc4)cc(C)c3c2N)cc1", "outcome": "active; fitted 2.21 uM"}
{"smiles": "Cc1cc(OCCCN(C)C)nc2sc(C(=O)NC3COC3)c(N)c12", "outcome": "active; fitted 2.58 uM"}
{"smiles": "COc1ccc(CNC(=O)c2sc3nc(OCCCN(C)C)cc(C)c3c2N)cc1", "outcome": "inactive"}
{"smiles": "Cc1cc(OCc2ccccn2)nc2sc(C(=O)NCc3cc(F)ccc3F)c(N)c12", "outcome": "inactive"}
{"smiles": "Cc1cc(OCc2ccncc2)nc2sc(C(=O)NCc3cc(F)ccc3F)c(N)c12", "outcome": "active; fitted 1.58 uM"}
{"smiles": "Cc1cc(OCCN2CCOCC2)nc2sc(C(=O)NC(C)C)c(N)c12", "outcome": "active; fitted 7.15 uM"}
{"smiles": "Cc1cc(OCc2ccccn2)nc2sc(C(=O)NCc3cccc(F)c3F)c(N)c12", "outcome": "active; fitted 5.4 uM"}
{"smiles": "Cc1cc(OCCN2CCOCC2)nc2sc(C(=O)Nc3ccccc3)c(N)c12", "outcome": "active; fitted 5.81 uM"}
{"smiles": "COc1ccc(CNC(=O)c2sc3nc(OCCN4CCCC4)cc(C)c3c2N)cc1", "outcome": "active; fitted 8.24 uM"}
{"smiles": "Cc1cc(OCCN2CCOCC2)nc2sc(C(=O)NC3COC3)c(N)c12", "outcome": "active; fitted 7.42 uM"}
{"smiles": "COc1ccc(CNC(=O)c2sc3nc(OCc4ccncc4)cc(C)c3c2N)cc1", "outcome": "active; fitted 1.97 uM"}
{"smiles": "Cc1cc(OCCN2CCOCC2)nc2sc(C(=O)NC(C)(C)C)c(N)c12", "outcome": "active; fitted 8.73 uM"}
